Results on 105 molecules are retold here after PubChem BioAssay AID376 (PDSP, 2006).

About 250 (12%) of roughly 2,000 compounds were called active. Only a selection was taken, and actives are over-represented in it overall. A number with no mark means an inactive call. Rule as the data show it: active = hERG blockade below about -20% or above about 20%; inactive = in between.

Chain of Voltage-gated inwardly rectifying potassium channel KCNH2 (Homo sapiens) (Q12809 whole entry, looked up): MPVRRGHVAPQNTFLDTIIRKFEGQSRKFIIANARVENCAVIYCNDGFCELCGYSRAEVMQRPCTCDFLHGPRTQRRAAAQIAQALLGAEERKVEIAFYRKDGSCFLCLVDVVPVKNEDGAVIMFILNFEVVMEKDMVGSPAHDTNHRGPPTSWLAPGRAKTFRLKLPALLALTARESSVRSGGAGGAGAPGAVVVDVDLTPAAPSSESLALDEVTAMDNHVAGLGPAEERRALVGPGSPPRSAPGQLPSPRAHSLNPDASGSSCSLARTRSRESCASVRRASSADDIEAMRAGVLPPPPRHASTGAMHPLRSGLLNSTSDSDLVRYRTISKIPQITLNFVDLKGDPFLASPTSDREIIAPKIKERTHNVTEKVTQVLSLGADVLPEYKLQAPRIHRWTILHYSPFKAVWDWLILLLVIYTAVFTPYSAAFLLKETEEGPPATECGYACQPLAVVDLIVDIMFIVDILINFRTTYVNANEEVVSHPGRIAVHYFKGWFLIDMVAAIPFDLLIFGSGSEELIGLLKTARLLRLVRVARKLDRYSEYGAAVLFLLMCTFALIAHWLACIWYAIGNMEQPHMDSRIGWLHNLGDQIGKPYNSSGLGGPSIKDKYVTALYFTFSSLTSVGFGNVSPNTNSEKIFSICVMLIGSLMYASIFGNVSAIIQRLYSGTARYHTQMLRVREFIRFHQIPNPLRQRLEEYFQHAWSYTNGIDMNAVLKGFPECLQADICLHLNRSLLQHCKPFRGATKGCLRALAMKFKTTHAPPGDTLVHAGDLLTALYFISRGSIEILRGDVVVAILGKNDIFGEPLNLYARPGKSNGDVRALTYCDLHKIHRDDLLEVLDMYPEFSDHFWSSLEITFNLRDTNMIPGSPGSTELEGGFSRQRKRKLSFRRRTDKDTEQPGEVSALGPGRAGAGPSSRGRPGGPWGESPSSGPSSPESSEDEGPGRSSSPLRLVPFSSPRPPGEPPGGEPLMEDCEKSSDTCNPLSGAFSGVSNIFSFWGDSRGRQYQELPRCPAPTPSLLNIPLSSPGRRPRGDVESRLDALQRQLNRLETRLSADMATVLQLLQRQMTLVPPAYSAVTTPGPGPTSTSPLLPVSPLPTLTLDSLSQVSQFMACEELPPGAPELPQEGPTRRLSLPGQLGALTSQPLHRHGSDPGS

This assay has as its target Voltage-gated inwardly rectifying potassium channel KCNH2 (Homo sapiens) (UniProt Q12809). Description: modulators of KCNH2 ion channel function, cellular (AID 376).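 Also: 0% = buffer alone and 100% = reference blocker.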 The settings on record: hERG-expressing cells, channel activity single-concentration screen; concentration not given here. (In general: Block of hERG is tested as a sign of cardiac risk.)
In the case of `Oc1cccnc1CN1CCCCC1`, the hERG blockade was -6.51%. `C[N+]1(CCCC[N+]2(C)CCCCCCC2)CCCCCCC1`: the hERG blockade is 13.6%. Then `CN1CCN(CC(=O)Nc2cccc3ccccc23)CC1`, with 8.36%.

In the case of `O=C(O)C(=Cc1ccccc1)Cc1ccccc1`, the hERG blockade was -1.14%.

In the case of `COc1ccc2cc1Oc1ccc(cc1)CC1c3c(cc(OC)c4c3Oc3cc5c(cc3O4)CCNC5C2)CCN1C` (stereo not given), the hERG blockade is 79.4% (active).

Regarding `CC1(C)C2CCC1(CC(=O)O)C(Cl)C2` (stereo not given), the hERG blockade was -22.5% (active). As for `COc1ccc(Cc2ccccc2C(=O)O)c2ccccc12`, the hERG blockade was -3.19%. For `c1ccc(-c2ccc(-c3ccc(C4=NCCN4)cc3)o2)cc1` the value was 134% (active). In the case of `CSC(=[SH+])[N-]N=C(c1ccccn1)c1ccccn1.[Cu][Br]`, the hERG blockade was 3.34%. `CN(C)CCCn1cnc2cc(Cl)c(Cl)cc21`: the hERG blockade is 5.34%.

For `CC(CCC(=O)O)C1CCC2C3CCC4CC(O)CCC4(C)C3CCC12C` (stereo not given), the hERG blockade is 5.62%.

On to `CCOC(=O)C(C)(C)C(O)C(C)C` (stereo not given), for which the hERG blockade was 16.9%. For `Nc1nc(Cc2ccccc2)nc(Cc2ccccc2)c1-c1ccccc1`, the hERG blockade was 29% (active). Take `COc1c(O)ccc2c1CN1CCc3cc4c(cc3C1C2)OCO4` (stereo not given): the hERG blockade is 22.7% (active). Then `NC(=O)C1CCCN1Cc1ccc2c(c1)OCO2` (stereo not given), with -14.4%; and `NC(CSc1nc2ccccn2c1[N+](=O)[O-])C(=O)O` (stereo not given), with -1.31%. For `CCC(CN(C)C)C(=O)c1ccco1` (stereo not given) the value was 5.17%; for `O=C(O)CSc1ccc([N+](=O)[O-])cc1[N+](=O)[O-]`, 2.18%.

For `C[N+](C)(C)c1ncnc2c1ncn2C1CCCCO1` (stereo not given), the hERG blockade is -24.9% (active). For `O=C(O)CN(CCN(CC(=O)O)CC(=O)O)CC(=O)O.[Mn+2]` the value was -6.49%; for `O=c1[nH]c(=S)[nH]c2c1CN(CCCN1CCOCC1)CN2`, 3%; for `COc1ccc(N(CC(=O)O)N=O)cc1`, 1.49%. Then `Cc1cn(C2CC(N=[N+]=[N-])C(CO)O2)c(=O)[nH]c1=O` (stereo not given), with 9.12%; and `Cc1c(Cl)c(S(N)(=O)=O)cc(S(N)(=O)=O)c1NC(=O)c1ccc(Cl)cc1`, with 12.5%. In the case of `Cc1cc(Cl)ccc1Nc1sc(C(=O)c2cc3cc(Cl)ccc3o2)c(N)c1C#N`, the hERG blockade is 24% (active). For `CCN(CC(=O)O)CC(=O)O` the value was 4.67%; for `O=C(O)Cc1[nH]cnc1C(=O)O`, -3.29%. Take `Cc1ccc2c(c1)NC(c1ccc(C(=O)O)cc1)c1cccn1-2` (stereo not given): the hERG blockade was -13.1%. Turning to `O=C(O)C1CC2(C1)CC(C(=O)O)C2` (stereo not given), the hERG blockade is -11.8%. For `Cc1ncc(CSC(=N)N)n1Cc1ccccc1` the value was -16.6%. Turning to `CSc1nc(C)cc(Nc2ccc(O)c(CN3CCCCC3)c2)n1`, the hERG blockade was 14.8%. As to `Cc1cc(CN2CCCCC2)c(O)c(CN2CCCCC2)c1`, the hERG blockade was 8.76%.

As for `O=S(=O)(O)c1ccc2c(N=Nc3cccc4ccccc34)c(O)c(S(=O)(=O)O)cc2c1`, the hERG blockade was 8.62%. For `CN(C)CCC=C1c2ccccc2Sc2ccc(Cl)cc21` the value was 66.2% (active); for `Cc1ncn(-c2ccccc2O)c1C`, -3.27%; for `OCCn1cnc2c(SCc3ccccc3)ncnc21`, -7.5%.

As to `Oc1cc(O)c2c(c1)OC(c1ccc(O)c(O)c1)C(O)C2c1c(O)cc(O)c2c1OC(c1ccc(O)c(O)c1)C(O)C2` (stereo not given), the hERG blockade was 10.6%.

On to `CN(C)CCCN1c2ccccc2Sc2ccc3ccccc3c21`, for which the hERG blockade was 112% (active). Then `c1ccc2c[n+](Cc3ccnc4ccccc34)ccc2c1`, with 16.2%. Regarding `CCCC(c1cc(C(C)(C)C)c(O)cc1C)c1cc(C(C)(C)C)c(O)cc1C`, the hERG blockade is 4.17%. On to `N=C(N)SC(c1ccccc1)c1ccccc1`, for which the hERG blockade was 22.5% (active).

Regarding `c1cnc2c(c1)ccc1cccnc12`, the hERG blockade is 56.6% (active).

For the molecule `NC(Cc1cccc([N+](=O)[O-])c1)C(=O)O` (stereo not given), the hERG blockade was 7.25%.

`CSc1ccc(NC(=O)C2CCCCC2C(=O)O)cc1` (stereo not given): the hERG blockade was 10.7%. Turning to `O=C1c2ccccc2-c2ccc(N=[N+]([O-])c3ccc4c(c3)C(=O)c3ccccc3-4)cc21`, the hERG blockade was -2.94%. For `N=C(N)SCc1cc(Cl)cc(Cl)c1O` the value was 12.3%.

Take `CC(OP(=O)(O)O)C(N)C(=O)O` (stereo not given): the hERG blockade was -6.12%. For `c1cc(CNCCN2CCNCC2)ccn1` the value was -17.5%; for `Cc1c(O)c(Br)c(C)c(O)c1Br` (tested in a mixture with another compound), 12.5%; for `COc1ccc(CSC2=C(C#N)C(=O)NC3(CCCCC3)S2)cc1`, -27.9% (active). Take `Oc1ccc(Cn2c(-c3ccc(O)cc3)nc3ccccc32)cc1`: the hERG blockade was 9.19%. For `O=C(O)c1cc(-c2ccc(-c3ccccc3)cc2)nc2cc3ccccc3cc12`, the hERG blockade was 12.2%. Regarding `Clc1ccc2c(NCCNC3CCCCC3)ccnc2c1`, the hERG blockade is 63.2% (active). For the molecule `CC(C[n+]1ccccc1)=NN=C(N)N`, the hERG blockade is 12.9%. For `CN(CCc1ccccn1)c1ccc2c(c1)Cc1ccccc1-2` the value was 20.3% (active); for `Nc1[nH]c(=O)nc2c1ncn2C1OC(CO)C(O)C1O` (stereo not given), -9.03%. Turning to `CC(C)C1OC(=O)C=CC=CC=CC=CC=CCC(O)C(C)C(O)CC(O)CC(O)CC(O)CC(O)CC(O)CC(O)C=CC1C` (stereo not given), the hERG blockade is 5.61%. For `CC1(C)SC2C(NC(=O)C3(N)CCCCC3)C(=O)N2C1C(=O)O` (stereo not given) the value was -8.47%. Consider `Clc1cc2c(c(CSC3=NCN(CC4CC4)CN3)c1)OCOC2`, for which the hERG blockade was 8.37%. Then `COc1cc(NCCC(=O)O)c2ncccc2c1`, with 11.9%. Then `Cc1cc(Cc2c(C)c(C)c(Cc3cc(C)cc(C(C)(C)C)c3O)c(C)c2C)c(O)c(C(C)(C)C)c1`, with 1.65%; and `NS(=O)(=O)c1ccc(NCc2cnc3ccccc3n2)cc1`, with -7.4%. `CC(CCC(C)=NO)=NO`: the hERG blockade is -14.3%. As to `O=C(O)CSc1ccccc1C(=O)O`, the hERG blockade was -2.77%. `CN(Cc1cc(Cl)cc(Cl)c1O)Cc1c(O)ccc2ccccc12`: the hERG blockade is 10.9%. For `CC(=N[O-])C(C)=N[O-].CC(=N[O-])C(C)=N[O-].CC(=N[O-])C(C)=N[O-].CC(=N[O-])C(C)=N[O-].[Cu].[Cu]` the value was 17.9%; for `O=C(O)c1ccc(C(=O)c2ccccc2C(=O)O)cc1C(=O)O`, 1.52%; for `CN(C)CC1CCCC(CN(C)C)C1=O` (stereo not given), -6%. In the case of `O=C(O)c1ccc(Nc2ccnc3cc(Cl)ccc23)cc1O`, the hERG blockade was -3.15%. Consider `CC(C)(C)C(=O)C(C(c1ccccc1)N1CCOCC1)N1CCOCC1` (stereo not given), for which the hERG blockade was 18.3%. For `O=c1[nH]c(SCc2c(Cl)c(Cl)c(Cl)c(Cl)c2Cl)nc(=S)[nH]1`, the hERG blockade was -9.32%.

Turning to `CC12CCC(O)CC1CCC1C2CCC2(C)C(c3cc(C(F)(F)F)n[nH]3)CCC12` (stereo not given), the hERG blockade is 8.14%. For `NC(N)=NC(N)=Nc1ccc(S(=O)(=O)O)cc1` the value was -3.84%; for `COc1ccc2nc3cc(Cl)ccc3c(Nc3ccc(O)c(CN4CCN(C)CC4)c3)c2c1`, 61.7% (active); for `CCC(CS(=O)(=O)O)[N+](=O)[O-]` (stereo not given), 1.33%.

On to `O=C(O)C1C2C=CC(O2)C1C(=O)Nc1ncccn1` (stereo not given), for which the hERG blockade was -6.76%. For `N#CC(=CNc1ccccn1)C(=O)c1ccco1` the value was -1.1%; for `Cc1ccc(N2CCN(CCC(=O)O)CC2)cc1`, -0.109%; for `Cc1cc2ccc(OC(=O)c3ccc(N=C(N)N)cc3)cc2oc1=O`, 13.7%. Then `Cn1c(=O)c2[nH]c(CCCCC(=O)O)nc2n(C)c1=O`, with -14.9%; and `c1cc(-c2sc(-c3ccncc3)c(-c3ccncc3)c2-c2ccncc2)ccn1`, with 22.4% (active). Turning to `CC(C)(CO)N1CCN(C(=S)Nc2ccccc2)CC1`, the hERG blockade was 0.768%.

For `O=c1c[n+](CCCC[n+]2cc(=O)o[nH]2)[nH]o1`, the hERG blockade is -2.64%. On to `O=[N+]([O-])c1ccc2c(N=Nc3ccc4ccccc4c3O)c(O)cc(S(=O)(=O)O)c2c1`, for which the hERG blockade was 23.1% (active). Then `Cc1cc(=O)[nH]c2cc3oc4ccccc4c3cc12`, with 4.54%. Regarding `NC(Cc1c[nH]c2ccc([N+](=O)[O-])cc12)C(=O)O` (stereo not given), the hERG blockade was 7.32%. As for `Clc1ccc2c(NCCNc3ccnc4cc(Cl)ccc34)ccnc2c1`, the hERG blockade was 0.444%.

For the molecule `c1ccc2c(CN3CCN(Cc4c[nH]c5ccccc45)CC3)c[nH]c2c1`, the hERG blockade is -0.497%. For `O=C1C2=C(Nc3cc([N+](=O)[O-])ccc3N2)OC1c1c[nH]c2ccc(COc3ccccc3)cc12` (stereo not given) the value was 4.4%; for `N=C1C=CC(=C(c2ccc(N)cc2)c2ccc(N)cc2)C=C1`, 9.77%. On to `CC(=O)Nc1ccc2c(c1)C(=Cc1ccc([N+](C)(C)C)cc1)c1ccccc1-2`, for which the hERG blockade was 24.7% (active). Then `COc1ccc(-c2csc3c2-n2cccc2C3=O)cc1`, with 22.6% (active); and `O=CNC(Cc1cnc[nH]1)C(=O)O` (stereo not given), with -6.41%; and `CC1=NN(c2ccccc2)C(=O)C1N=Nc1ccc(S(N)(=O)=O)cc1` (stereo not given), with 14.6%.

Consider `CC(=O)NC(Cc1c[nH]c2ccccc12)C(=O)O` (stereo not given), for which the hERG blockade is 2.72%. Consider `COc1ccc2cc1Oc1ccc(cc1)CC1c3cc(c(OC)cc3CCN1C)Oc1c(OC)c(OC)cc3c1C(C2)N(C)CC3` (stereo not given), for which the hERG blockade was 70.1% (active).

For the molecule `NC(=O)C(=Cc1ccncc1)c1cccc2ccccc12`, the hERG blockade was -12.9%. Then `O=CNc1ncn[nH]1`, with -3.79%. On to `O=C1C(=Cc2ccccc2)C(NC2CCCCC2)c2ccccc21` (stereo not given), for which the hERG blockade was -0.193%. Then `O=C(O)C1CCN(Cc2oc(CO)cc(=O)c2O)C1` (stereo not given), with 3.01%; and `CCN1CCC(O)(C(C(=O)O)c2ccccc2)CC1` (stereo not given), with 4.76%; and `CC(=O)Nc1ccc2c(c1)C(=Nc1ccc(C(=O)O)cc1)c1ccccc1-2`, with 19.5%. For `O=C(CSc1nc2ccccc2s1)c1sc2sc3ccccc3[n+]2c1O` the value was 1.71%; for `CC(N)C(N)=NO` (stereo not given), -3.44%. Then `O=C(O)c1ccc(C(=O)O)c(C(=O)O)c1.[NH-]C1CCCCC1[NH-].[Pt+2]`, with 23.7% (active).
